Screening data deposited in PubChem BioAssay by National Center for Advancing Translational Sciences (NCATS).
Rows were chosen to be rich in hits. Some 11% of all compounds tested hit in one or more screens of this group.
Pf growth 96h: P. falciparum growth inhibition at 96 hours; P. falciparum luciferase reporter growth, 96 h; Potency, µM (titrated, usually from 28.7 µM), without a hit: top-dose activity change, negative = inhibition, actives largely listed as inhibitors; 320,000 tested, 6.9% active; AID 504834; also: % is scaled to controls: 0 for no effect and ±100 for the full control effect
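Readout is luminescence from an integrated firefly luciferase in P. falciparum. Red cells, 2% hematocrit and 0.05% parasitemia final, were cultured with compound through two parasite generations (96 hours) at 37 C, 5% CO2.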
VACV mCherry inh: vaccinia inhibition (mCherry reporter). Vaccinia virus mCherry reporter infection, fluorescence. Potency, µM (titrated, usually from 36.5 µM), inactives show at the top dose activity change, negative = inhibition, hits mostly inhibitors. 310,000 tested, 0.63% active. AID 720579; calls by dose curve; tested in A549 cells; also: % is scaled to controls: 0 for no effect and ±100 for the full control effect; nearly all actives have a fitted effect of over 35% in size
NS1 inh: blocks influenza NS1 protein function; Potency, µM (series often up to 46.1 µM), without a hit: at the highest dose activity, positive = more growth; AID 2326; 270,000 tested, 0.4% active; calls by dose curve; also: actives are rising curves; nearly all actives have a fitted effect of over 50% in size
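Read-out: OD600 growth recovery of NS1-expressing budding yeast. Cells grown overnight at 30C in -URA glucose medium, washed, resuspended and diluted 1:100 in 2% galactose assay medium, pH 6.0. Same strain lacking NS1 served as positive control.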
Pf growth 48h: inhibits P. falciparum growth in the first generation, 48 h; P. falciparum luciferase growth in erythrocytes, 48 h; Potency, µM (top dose mostly 28.7 µM), inactives show at the top dose activity change, negative = inhibition, actives largely listed as inhibitors; 310,000 tested, 5.9% active; also: % is scaled to controls: 0 for no effect and ±100 for the full control effect
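Firefly luciferase activity from engineered P. falciparum reports growth; inhibitors lower the luminescent signal. Cultures contained 2% hematocrit erythrocytes at 0.1% final parasitemia.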
Vaccinia Venus: inhibitors of vaccinia virus (Venus reporter); Vaccinia virus Venus reporter expression, fluorescence; Potency, µM (highest dose often 36.5 µM), for the others: at the top dose activity change, negative = inhibition, usual class: inhibitors; 330,000 tested, 0.46% active; calls by dose curve; tested in A549 cells; also: % is scaled to controls: 0 for no effect and ±100 for the full control effect; nearly all actives have a fitted effect of over 30% in size
HCV inh: HCV inhibition | Huh7.5.1 HCVcc-Cre infection, luciferase reporter, 44 h | Potency, µM (doses to about 41.8 µM), for inactives: at the top dose activity change, negative = inhibition, usual class: inhibitors | 340,000 tested, 3.4% active; also: % is scaled to controls: 0 for no effect and ±100 for the full control effect
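Whole-lifecycle infectious HCVcc-Cre system; cells 1,000/well, compound then virus (~0.5 moi) added 4 h after plating, 44 h culture. Luciferase read 15 sec following 15 min substrate incubation, room temp.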
* = called active by the depositor; i = inactive; ? = inconclusive; nt = no result shown; ! = not active in a repeat; [ ] = remark or other dose. Unless noted, calls follow the shape of the dose curve; as a rule, active = well fitted inhibition curve with a large enough effect; inconclusive = small, poorly fitted or top-dose-only effect, or another doubt; inactive = no such curve, though single readings can be large or run the other way. Potency is read from the fitted curve at half-maximal effect.

SMILES	Pf growth 96h	VACV mCherry inh	NS1 inh	Pf growth 48h	Vaccinia Venus	HCV inh
O=C(CSc1nnc(-c2ccc(Br)o2)n1Cc1ccccc1)c1ccccc1F	?	nt	1%	9.3µM*	nt	-16%
Cc1cccc(C(=O)N2CCCC(c3nc(-c4ccc(F)cc4)no3)C2)c1 (stereo not drawn)	?	-27%	-24%	-2%	-16%	13µM*
O=C(NNc1c2ccccc2nc2ccccc12)c1ccc(O)cc1O	?	nt	6%	?	?	?
O=C(NC(=S)NNC(=O)c1ccccc1O)c1cccs1	1%	?	-40%	?	-1%	8.9µM*
Cc1nccn1S(=O)(=O)c1ccc(Br)cc1Br	13µM*	nt	-7%	1.9µM*	nt	?
COC(=O)c1sc(NC(=O)c2cc(-c3ccccc3)nc3ccccc23)c(C#N)c1C	-22%	16µM*	13%	-19%	?	11µM*
CC(C)(C)C(=O)Nc1ccc2c(c1)OCCOCCOc1cc(NC(=O)C(C)(C)C)ccc1OCCOCCO2	42%	-1%	3%	-17%	-3%	-4%
COc1ccc(NC(=O)c2cc(-c3ccc(F)cc3OC(C)C)n[nH]2)cn1	nt	-10%	nt	nt	?	nt
CCN1CCN(Cc2ccc(NC(=O)c3ccc(C)c(NC(=O)C[C@@H]4NC(=O)[C@H](Cc5ccccc5)NC4=O)c3)cc2C(F)(F)F)CC1	?	i	-4%	?	-17%	-2%
O=C(Nc1cccc(-c2cnc3ccccc3n2)c1)c1cccc(NC(=O)c2ccco2)c1	nt	nt	10%	nt	nt	10µM*
Cc1nnc2ccc(-c3cccc(NS(=O)(=O)c4cc(F)ccc4F)c3)nn12	?	-14%	nt	72%	-15%	?
Cc1sc(NC(=O)c2ccc(Cl)s2)c(C(N)=O)c1C	nt	nt	0%	168%	nt	-7%
Cc1nc(NC(=O)C2CC2)sc1C(=O)Nc1cccc(Cl)c1	?	i	-6%	?	-21%	-14%
O=c1[nH]c(=O)c2[nH]c(=O)[nH]c2[nH]1	-9%	nt	nt	-10%	nt	nt
Cc1ccc(S(=O)(=O)N2CCN(C(=O)C3CCCO3)CC2)cc1C (stereo not drawn)	6%	-20%	4%	-1%	-18%	-17%
O=C(NCCc1ccccc1)c1cc(S(=O)(=O)N2CCOCC2)ccc1F	nt	nt	15%	14%	nt	11%
Nc1ccc(Sc2ccc(N)cc2)cc1	nt	-16%	nt	nt	8%	12%
Cc1ccc(CNC(=O)CN2Cc3ccccc3C2=O)cc1	nt	-4%	nt	nt	-6%	nt
OCCCc1nc2n(n1)C(c1cccs1)C=C(c1ccccc1)N2 (stereo not drawn)	2%	nt	-28%	nt	nt	nt
COCC(C)n1c(C)cc(C(=O)CSc2nnnn2-c2ccc(O)cc2)c1C (stereo not drawn)	-29%	i	nt	?	-8%	-13%
O=C(CSc1nnnn1C1CC1)N1CCN(c2ccc(O)cc2)CC1	?	nt	nt	?	nt	6%
Cc1cc(C)nc(NS(=O)(=O)c2ccc(NC(=O)c3cccs3)cc2)n1	7%	nt	-2%	-2%	3%	16%
Cc1ccc(S(=O)(=O)N2CCN(CC(=O)NC(=O)NCc3ccco3)CC2)cc1C	-8%	nt	-15%	?	nt	11%
Cc1ccc(NC(=O)CSC2=NN3CCCC(=O)N=C3S2)cc1Cl	?	-12%	-6%	?	1%	?
COc1ccc(/C=C2\SC(=O)N(CC(=O)NNC(=O)c3ccccc3O)C2=O)cc1OC	13%	-15%	?	0%	-9%	5%
SMILES	Pf growth 96h	VACV mCherry inh	NS1 inh	Pf growth 48h	Vaccinia Venus	HCV inh
COc1ccc2c(c1)[C@H]1[C@H](CO2)[C@H](c2ccccc2)[C@]2(C)C(=O)Nc3cc(F)ccc3C(=O)N12	nt	?	nt	nt	-28%	-9%[8.37 µM]
Cc1cccc(C(=O)N2CCC(=O)N(C(COCc3cccc(C(F)(F)F)c3)Cc3ccccc3)CC2)c1 (stereo not drawn)	9.3µM*	i	-1%	?	-27%	-1%[8.37 µM]
Clc1ccc(CSc2ncn(-c3ccccc3)n2)cc1	-18%	nt	-5%	-12%	nt	-5%
CCCC(=O)Nc1ccc(S(=O)(=O)Nc2nccs2)cc1	nt	nt	nt	nt	nt	5%
Cc1ccc(NC(=O)CSc2nc(NS(=O)(=O)c3ccc(C)cc3)cc(=O)[nH]2)cc1	nt	nt	4%	5.2µM*	nt	-25%
CCCOc1ccc(NC(=O)CC2C(=O)N(CC)C(=S)N2CCCN2CCN(Cc3ccccc3)CC2)cc1 (stereo not drawn)	4.1µM*	-29%	nt	?	?	?
COc1ccc2c(c1)OC[C@H]1[C@H]2N2C(=O)c3cc(Br)ccc3NC(=O)[C@@]2(C)[C@H]1c1ccccc1	5.2µM*	i	nt	1.7µM*	-27%	?
CN(C)S(=O)(=O)c1cccc(C(=O)Nc2ccc(N3CCOCC3)cc2)c1	20%	i	10%	1%	-3%	?
CCOC(=O)c1c(S(=O)(=O)N2CCC(C(=O)Nc3ccc(OCC)cc3)CC2)c(C)n(C)c1C	nt	-10%	nt	nt	-11%	nt
CCC(N)Cc1c[nH]c2ccccc12 (stereo not drawn)	0.67µM*!	-5%	5%	5%	-8%	-23%
C#CCN1C=CC(=O)[C@@H](O)[C@H]1c1ccccc1Br	nt	-16%	nt	nt	3%	5.6µM*
CN(C)c1nc(SCCOC(=O)c2ccccc2)nc(N(C)C)n1	nt	nt	-28%	-13%	nt	?
CC1Sc2ccc(S(=O)(=O)N3CCC(C(=O)NCc4ccccc4)CC3)cc2NC1=O (stereo not drawn)	1µM*	-11%	4%	?	-12%	?
Cc1cc(C)c(C)c(OCCCCN(C)Cc2ccccc2)c1	13µM*	nt	-24%	?	nt	0%
CC1CC(C)CN(C(=O)c2ccc3c(c2)N(Cc2ccccc2)CCS3)C1 (stereo not drawn)	?	-27%	-101%	nt	-12%	?
Cc1nc(Cl)c(C(=O)NCc2ccccc2)c(C)c1Cl	27%	i	nt	2%	-11%	-1%
CC(Sc1n[nH]c(N)n1)C(=O)C12CC3CC(CC(C3)C1)C2 (stereo not drawn)	0%	i	-5%	nt	-3%	17%
OC(CNc1ccccc1)COc1ccc(OCC(O)CNc2ccccc2)cc1 (stereo not drawn)	?	nt	17%	?	11µM*	?
COc1ccc(C)cc1NC(=O)CN1CCN(S(=O)(=O)c2ccc3ccccc3c2)CC1	12µM*	-8%	nt	?	-17%	?
CCn1c(N2CCN(C(=O)C34CC5CC(CC(C5)C3)C4)CC2)nc2ccccc21	nt	nt	-29%	13µM*	nt	-16%
